The text below walks through data of PubChem BioAssay (NCI).

Test systems include DU-145 prostate; K-562 leukemia; MALME-3M melanoma; MDA-MB-231 breast; RXF 393 renal; SF-268 CNS; SF-295 CNS; SF-539 CNS; UACC-257 melanoma; M14 melanoma.
What all share (experiment): NCI-60 one-dose screen, 48 h (100 = growth as untreated, 0 = no growth, -100 = all killed)
Holding throughout (settings): 10 µM

The panel holds about 83,000 compounds, 20% with a hit somewhere; the sample as a whole holds those more often.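 Values shown are percent growth following 48 h exposure of cells in 96-well plates to a single concentration of compound; below 10 was considered active.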 Unmarked numbers belong to inactive results. Activity calls are given as the source filed them.

`O=C(Nc1cc(Cl)cc2c1-c1ccc(Cl)cc1C2O)C(Cl)Cl` (stereo not given): the growth with DU-145 prostate was 60.1%; in the assay on K-562 leukemia it was 81.9%; in the assay on MALME-3M melanoma, 105%; in the assay on MDA-MB-231 breast it was 74.4%; in the assay with RXF 393 renal it was 63.8%; in the assay with SF-268 CNS it was 91.9%. For the same molecule, the growth in the assay with SF-295 CNS is 83.4%; in the assay on SF-539 CNS it was 84.2%; in the assay on UACC-257 melanoma it was 89.8%; in the assay on M14 melanoma, 85.3%.

On to `NC1=NC(c2ccccc2)C2=C(N1)/C(=C/c1ccccc1)CCC2` (stereo not given), for which the growth with DU-145 prostate was 117%; in the assay on K-562 leukemia, 76.4%; in the assay on MALME-3M melanoma, 103%; in the assay on MDA-MB-231 breast, 101%; with RXF 393 renal, 101%; in the assay on SF-268 CNS, 91.7%. Also, the growth was 95% in the assay with SF-295 CNS, 92.8% in the assay with SF-539 CNS, 83.8% with UACC-257 melanoma and 61.9% with M14 melanoma.

On to `COc1ccc(NC(=O)C2CC3C=CC2C3)c([N+](=O)[O-])c1` (stereo not given), for which the growth is 110% with DU-145 prostate; 88.9% in the assay with K-562 leukemia; 116% in the assay with MALME-3M melanoma; 93.3% in the assay with MDA-MB-231 breast; 99.8% in the assay with RXF 393 renal; 102% in the assay on SF-268 CNS. For the same molecule, the growth was 95.5% in the assay with SF-295 CNS, 98.6% in the assay on SF-539 CNS, 98.1% in the assay with UACC-257 melanoma and 130% in the assay on M14 melanoma.

`CN(C)c1ccc(/C=N/NC(=O)c2cccc3ccccc23)c(Cl)c1`: the growth in the assay with DU-145 prostate was 17.1%; in the assay on K-562 leukemia, 11.6%; in the assay on MALME-3M melanoma it was 53.4%; in the assay with MDA-MB-231 breast, 67.7%; with RXF 393 renal, 7.47% (active); in the assay with SF-268 CNS, 59%. Besides, the growth in the assay on SF-295 CNS is 19.1%; in the assay on SF-539 CNS it was 19.9%; in the assay on UACC-257 melanoma it was 35.8%; in the assay with M14 melanoma, 27.6%.

As for `N#Cc1ccc(C(=O)CSc2nccc(Nc3ccc(C(=O)O)cc3)n2)cc1`, the growth in the assay on DU-145 prostate was 110%; in the assay on K-562 leukemia, 106%; in the assay on MALME-3M melanoma it was 106%; with MDA-MB-231 breast it was 107%; in the assay with RXF 393 renal, 97.4%; with SF-268 CNS, 102%. Moreover, the growth in the assay with SF-295 CNS was 97.4%; in the assay with SF-539 CNS it was 97.9%; with UACC-257 melanoma, 110%; in the assay with M14 melanoma it was 110%.

As to `CS(=O)(=O)c1nccc(-c2c(-c3cccc(OCCN4CCOCC4)c3)nc3sccn23)n1`, the growth is 91.9% with DU-145 prostate; 91.5% with K-562 leukemia; 105% in the assay with MALME-3M melanoma; 67.9% in the assay on MDA-MB-231 breast; 89.2% with RXF 393 renal; 107% with SF-268 CNS. Also, the growth is 104% in the assay with SF-295 CNS, 81.3% in the assay on SF-539 CNS, 110% in the assay on UACC-257 melanoma and 113% in the assay on M14 melanoma.

For the molecule `COc1ccc(C(=O)c2ccccc2CN2C(=O)c3ccccc3C2=O)cc1`, the growth was 110% in the assay on DU-145 prostate; 96.5% in the assay on K-562 leukemia; 98.6% in the assay on MALME-3M melanoma; 109% in the assay on MDA-MB-231 breast; 107% with RXF 393 renal; 102% with SF-268 CNS. For the same molecule, the growth in the assay on SF-295 CNS is 100%; in the assay on SF-539 CNS it was 108%; with UACC-257 melanoma it was 104%; with M14 melanoma, 104%.

`CCCc1cn(CC(=O)Nc2nc3ccccc3s2)nn1`: the growth in the assay on DU-145 prostate is 117%; in the assay on K-562 leukemia it was 106%; with MALME-3M melanoma it was 101%; in the assay with MDA-MB-231 breast, 98.9%; in the assay on RXF 393 renal, 114%; in the assay on SF-268 CNS, 98.8%. Moreover, the growth is 104% in the assay with SF-295 CNS, 99.5% with SF-539 CNS, 106% with UACC-257 melanoma and 102% in the assay on M14 melanoma.

As to `COc1cc(/C=C/c2cc(/C=C/c3ccc(O)c(OC)c3)[nH]c(=O)n2)ccc1O`, the growth in the assay on DU-145 prostate was 80.4%; in the assay with K-562 leukemia it was 42%; with MALME-3M melanoma, 53.6%; in the assay on MDA-MB-231 breast, 54.2%; in the assay on RXF 393 renal it was 23.7%; in the assay with SF-268 CNS it was 48.2%. Besides, the growth in the assay on SF-295 CNS was 92.8%; in the assay on SF-539 CNS it was 69%; in the assay on UACC-257 melanoma, 62.5%; in the assay with M14 melanoma, 75.5%.

For `O=C(Nc1ccc2c(O)cc(S(=O)(=O)O)cc2c1)c1ccc([N+](=O)[O-])cc1`, the growth was 99.7% in the assay with DU-145 prostate; 99% in the assay with K-562 leukemia; 99.8% with MALME-3M melanoma; 105% in the assay with MDA-MB-231 breast; 105% with RXF 393 renal; 93.9% with SF-268 CNS. Further, the growth in the assay with SF-295 CNS is 98.2%; in the assay on SF-539 CNS, 97%; in the assay on UACC-257 melanoma, 74.6%; in the assay on M14 melanoma it was 94.6%.

On to `O=C(CCCSc1nc(-c2ccccc2)cc(-c2ccc(Cl)cc2)n1)NO`, for which the growth was 14.2% in the assay on DU-145 prostate; 8.59% (active) with K-562 leukemia; 4.49% (active) in the assay on MALME-3M melanoma; 17.7% in the assay with MDA-MB-231 breast; -19.2% (active) with RXF 393 renal; 14.3% in the assay with SF-268 CNS. In addition, the growth in the assay with SF-295 CNS was 4.46% (active); in the assay with SF-539 CNS it was -27.2% (active); in the assay on UACC-257 melanoma it was 8.34% (active); in the assay with M14 melanoma, 5.54% (active).

As for `O=C(CC(CC(=O)c1ccccc1)c1ccccc1O)c1ccccc1`, the growth was 103% with DU-145 prostate; 89.4% in the assay on K-562 leukemia; 91.8% with MALME-3M melanoma; 90.4% in the assay on MDA-MB-231 breast; 107% in the assay with RXF 393 renal; 89.8% in the assay on SF-268 CNS. Moreover, the growth in the assay with SF-295 CNS was 99.9%; in the assay with SF-539 CNS, 99.1%; in the assay with UACC-257 melanoma, 98.4%; in the assay on M14 melanoma, 92.8%.

On to `O=S(=O)(O)c1ccc(Cl)cc1`, for which the growth is 101% in the assay on DU-145 prostate; 99.7% in the assay on K-562 leukemia; 98.2% with MALME-3M melanoma; 107% in the assay on MDA-MB-231 breast; 123% in the assay with RXF 393 renal; 95.1% with SF-268 CNS. Besides, the growth is 109% in the assay with SF-295 CNS, 102% with SF-539 CNS, 99.2% with UACC-257 melanoma and 99.7% in the assay with M14 melanoma.

Take `CCOc1ccccc1/C=N\N=C\c1ccccc1O`: the growth in the assay on DU-145 prostate was 98.8%; with K-562 leukemia it was 75.5%; in the assay on MALME-3M melanoma, 96.5%; with MDA-MB-231 breast it was 78.7%; in the assay on RXF 393 renal, 121%; with SF-268 CNS it was 94.7%. Moreover, the growth is 105% in the assay on SF-295 CNS, 107% in the assay on SF-539 CNS, 107% in the assay with UACC-257 melanoma and 97.3% with M14 melanoma.
